An excerpt weighted towards active compounds, which were near 2.3% of everything screened.
CHT PAM: human CHT allosteric activation. AID 488977. actives 0.49% (n = 310,000). B-score at 10 µM. CHT-expressing cells, membrane potential dye, choline EC20; stronger effect = higher value; LV-AA mutant CHT in HEK293 cells;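 active means initial fluorescence not abnormally high and integrated response B-score, plate-corrected, over 3 SD above library mean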
TMEM16A act: activates or potentiates the mouse TMEM16A chloride channel. Q8BHY3. actives 0.3% (n = 340,000). B-score at 10 µM. AID 623877. HEK293 TMEM16A/YFP-H148Q/I152L, iodide quench fluorescence; stronger effect = lower value;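 active means fluorescence-ratio B-score plate-corrected deviation score at least 3 library SD below zero, with starting fluorescence score within 5 deviations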;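 further: channel opened by trigger with iodide after compound preincubation; score built on the fluorescence ratio of max minus min over baseline; more negative score means more quench and so TMEM16A activation or potentiation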
CHT block: human CHT choline transport inhibition; Q9GZV3; CHT-expressing cells, membrane potential dye, choline response; stronger effect = lower value; B-score at 10 µM; actives 0.86% (n = 310,000); AID 488975;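 active means B-score over 3 SD under the library average, and starting fluorescence ratio not unusually high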;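 further: choline stimulus applied at its EC90 after an EC20 pre-addition; B-score computed on integrated fluorescence ratio after choline addition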
ANO1 block: mouse TMEM16A channel inhibition, primary screen | Q8BHY3 | HEK293 TMEM16A/YFP iodide influx fluorescence, ionomycin | normalized B-score (activity score, 25-100; higher = stronger inhibition) at 10 µM | actives 1.2% (n = 310,000);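 active means ratio plate-corrected score three or more library SD toward inhibition, starting fluorescence score within five deviations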;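 further: score derived from kinetic fluorescence span divided by baseline fluorescence per well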
TMEM16A reconf: reconfirmed blocker of mouse TMEM16A calcium-activated chloride channel; shares compounds with ANO1 block; inhibition, % at 10 µM; HEK293 TMEM16A/YFP-H148Q, iodide quench fluorescence; ionomycin added to raise cell calcium; actives 39% (n = 2,300);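 active means mean duplicate percent inhibition, scaled so buffer wells are 0 and the reference blocker 100, over three buffer SD above buffer mean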
HEK293 Ca mobil: alters calcium mobilization in TMEM16A HEK293 cells, counter-screen; shares compounds with ANO1 block; TMEM16A/YFP HEK293, Fluo4 calcium mobilization; calcium response (% of ionomycin), % at 10 µM; actives 2% (n = 2,300); AID 652231;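 active means duplicate-averaged calcium signal over 20% of the ionomycin maximum, relative to buffer baseline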;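 further: each well's signal is peak minus trough fluorescence divided by its pre-addition baseline; 0% = buffer wells and 100% = ionomycin wells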
YFP-HEK293 quench: acts in parental YFP-HEK293 cells lacking TMEM16A, counter-screen. YFP ratio F(max-min)/F0 at 10 µM. 2,300 tested, under 10 active. shares compounds with ANO1 block. AID 652233. iodide YFP quench, ionomycin;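 active means yellow fluorescent protein signal ratio exceeding the buffer control mean by over 5 SD of those controls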;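 further: ratio is mean of duplicate wells from kinetic YFP trace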
ClC-1 rat inh: blocks the rat ClC-1 voltage-dependent chloride channel | AID 652236 | ratio percent, % at 10 µM | CHO ClC-1-YFP, iodide influx fluorescence quench; iodide control reads 0, buffer control 100 | shares compounds with ANO1 block | 2,300 tested, under 10 active;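 active means duplicate-mean ratio percent above the mean of iodide-only control wells, which defines zero, plus 5 of their SD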;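 further: higher percent means stronger block of ClC-1 iodide influx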
Target sequence (P35524 whole entry, looked up): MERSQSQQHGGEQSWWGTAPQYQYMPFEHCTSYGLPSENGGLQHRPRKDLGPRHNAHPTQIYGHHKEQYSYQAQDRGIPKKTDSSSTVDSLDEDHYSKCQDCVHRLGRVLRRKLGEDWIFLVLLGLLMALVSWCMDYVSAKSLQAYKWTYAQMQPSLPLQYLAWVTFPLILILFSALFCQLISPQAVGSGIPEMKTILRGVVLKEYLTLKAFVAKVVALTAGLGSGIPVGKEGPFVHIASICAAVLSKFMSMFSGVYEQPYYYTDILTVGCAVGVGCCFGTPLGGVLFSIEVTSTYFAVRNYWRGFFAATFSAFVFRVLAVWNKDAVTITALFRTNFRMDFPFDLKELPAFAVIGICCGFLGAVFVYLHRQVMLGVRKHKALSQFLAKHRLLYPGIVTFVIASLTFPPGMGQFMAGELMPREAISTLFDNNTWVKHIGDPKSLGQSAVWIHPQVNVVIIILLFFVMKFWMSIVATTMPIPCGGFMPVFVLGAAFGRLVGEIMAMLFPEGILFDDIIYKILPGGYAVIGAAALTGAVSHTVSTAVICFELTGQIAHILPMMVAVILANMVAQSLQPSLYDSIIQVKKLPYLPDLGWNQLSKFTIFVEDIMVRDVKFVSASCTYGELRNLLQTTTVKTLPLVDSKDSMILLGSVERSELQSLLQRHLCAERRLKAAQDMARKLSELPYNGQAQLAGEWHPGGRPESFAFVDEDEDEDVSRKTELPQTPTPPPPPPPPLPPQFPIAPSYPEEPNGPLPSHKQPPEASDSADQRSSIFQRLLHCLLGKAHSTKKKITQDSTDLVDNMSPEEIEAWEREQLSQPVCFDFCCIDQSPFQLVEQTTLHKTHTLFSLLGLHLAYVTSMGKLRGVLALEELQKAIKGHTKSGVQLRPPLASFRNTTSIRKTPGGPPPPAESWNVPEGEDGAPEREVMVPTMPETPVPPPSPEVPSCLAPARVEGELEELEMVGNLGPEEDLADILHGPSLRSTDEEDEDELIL
* hit, by the source's call; i = inactive; nt = no result shown.

SMILES | CHT PAM | TMEM16A act | CHT block | ANO1 block | TMEM16A reconf | HEK293 Ca mobil | YFP-HEK293 quench | ClC-1 rat inh
CCC(=O)c1ccc(OCC(=O)OCC(=O)Nc2ccc(C)c(S(=O)(=O)N3CCCCC3)c2)cc1 | nt | i | nt | nt | nt | nt | nt | nt
O=C(NCc1ccncc1)c1nc(-c2ccc(C(F)(F)F)cc2)no1 | i | i | i | 25* | 18%* | i | -0.83 | -1
COC(=O)C1=C(C)N(Cc2ccccc2)C(=O)N[C@H]1c1ccc(Br)cc1 | i | i | i | i | nt | nt | nt | nt
COc1cccc(CN(C)C(=O)CC2C(=O)NCCN2C2Cc3ccccc3C2)c1 (stereo unspecified) | i | i | i | i | nt | nt | nt | nt
C[C@H](NC(=O)[C@H]1N2C(=O)c3ccccc3C2SC1(C)C)C(=O)N1CCCCC1 (stereo partly specified) | i | i | i | i | nt | nt | nt | nt
C[C@@H]1CN([C@H](C)CO)C(=O)c2cc(NC(=O)c3ccncc3)ccc2O[C@@H]1CN(C)C(=O)Nc1ccccc1 | nt | i | nt | nt | nt | nt | nt | nt
COc1ccc2cc(CN(CC3COCCO3)S(=O)(=O)c3ccc(Cl)cc3)c(=O)[nH]c2c1 (stereo unspecified) | i | i | i | i | nt | nt | nt | nt
Fc1ccc(NC(=S)Nc2ccc(Cl)cc2Cl)cc1 | i | nt | i | 100* | 20%* | i | -1.1 | -10
COc1ccc(CCNS(=O)(=O)c2ccc(OC)cc2)cc1 | i | i | i | 25* | i | i | -0.78 | -5
COc1ccc(NS(=O)(=O)c2ccc(-c3cnc(C4CC4)o3)cc2)cc1OC | i | i | i | 25* | 34%* | i | -1 | -24
CC(=O)NCCC(Cc1ccccc1)c1ccco1 (stereo unspecified) | i | i | i | 100* | i | i | -0.87 | -10
Cc1nccn1CC(O)COc1ccc(Cl)cc1Cl (stereo unspecified) | i | i | i | i | nt | nt | nt | nt
O=C(Nc1ccc(N2CCN(c3ncccc3C(F)(F)F)CC2)nc1)c1cccs1 | i | i | i | 25* | 31%* | i | -1.2 | -4
CCc1cc2c(=O)n(-c3ccccc3)c(SCC(N)=O)nc2s1 | i | i | i | i | nt | nt | nt | nt
Cc1oc2cc3oc(=O)c(CCC(=O)NC4CC4)c(C)c3cc2c1C | i | i | i | 25* | i | i | -0.78 | -15
c1nc(NCC2CCCO2)c2[nH]cnc2n1 (stereo unspecified) | i | i | i | 25* | i | i | -1 | -14
Cc1nn(C)c(Cl)c1NC(=O)OCc1ccc(Cl)cc1Cl | i | i | i | 25* | i | i | -0.79 | -16
CN(C)CCN1CCc2ccccc21 | i | i | i | i | nt | nt | nt | nt
Cc1ccc(S(=O)(=O)N2CCN(C(=O)CCC(=O)NCc3cccc(C(F)(F)F)c3)CC2)cc1 | i | i | i | 25* | i | i | -1.2 | -20
COc1ccccc1CN1CCNC(=O)C1CC(=O)NC1CCCCCC1 (stereo unspecified) | i | i | i | i | nt | nt | nt | nt
CC1(c2ccc3c(c2)OCCCO3)NC(=O)N(CC(=O)NCCc2ccccc2)C1=O (stereo unspecified) | nt | i | nt | nt | nt | nt | nt | nt
Cc1nc2ccc(N=NC3=C(O)CCCC3=O)cc2s1 | i | i | i | i | i | i | -1.1 | -8
Cc1cc(C(C)(C)C)oc1C(=O)N(CC(=O)NC1CCCC1)c1c(C)cccc1C | i | i | i | 100* | 26%* | i | -1.1 | -20
COC(=O)Nc1ccc(S(=O)(=O)N2CCC(Cc3ccccc3)CC2)cc1 | i | i | i | 100* | i | i | -1.1 | -7
COc1ccc(C)cc1N(C(=O)c1ccc(C#N)cc1)C1=NC(C)(C)CS1 | i | i | i | i | nt | nt | nt | nt
